Bioassay records deposited in PubChem BioAssay by several laboratories.
Compounds with a hit are over-represented: about 1.2% of the library has one in this group of screens.
TcdB GH inh: TcdB glycohydrolase inhibition. inhibition, % at 9.99 µM. TcdB glycohydrolase enzymatic assay, plate reader. 0.24% of 350,000 active. P18177; in the data active = inhibition above about 10%
Mtb BioA inh: BioA (M. tuberculosis) enzyme inhibition | AID 602481 | inhibition, % at 9.99 µM | purified M. tuberculosis BioA enzyme, plate reader | 0.096% of 360,000 active; in the data active = inhibition above about 40%
VHR inh abs: inhibitors of human VHR1 phosphatase (DUSP3); P51452; recombinant VHR phosphatase, pNPP absorbance; inhibition, % at 13.3 µM; 0.52% of 290,000 active; AID 1654; in the data active = inhibition above about 50%
Target sequence (P51452 whole entry, looked up): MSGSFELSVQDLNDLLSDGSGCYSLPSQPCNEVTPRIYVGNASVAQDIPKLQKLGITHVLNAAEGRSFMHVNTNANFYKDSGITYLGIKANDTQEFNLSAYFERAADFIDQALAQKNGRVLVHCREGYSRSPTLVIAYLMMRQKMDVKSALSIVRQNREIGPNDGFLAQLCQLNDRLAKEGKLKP
PfHsp40 yeast: restores yeast growth despite PfHsp40 toxicity. S. cerevisiae expressing PfHsp40, growth rescue, ATP luminescence. growth rescue, % at 12.5 µM. 0.68% of 340,000 active. AID 504582; in the data active = growth rescue above about 28%, passing the limit was not always enough;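 also: yeast W303a lacking pdr1 and pdr3 grown in galactose medium; growth measured after three days at 30 °C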
Vc quorum ag-1: quorum light induction in luxS cqsA deficient V. cholerae; V. cholerae BH1578 lux reporter, luminescence, 6 h; 0.16% of 350,000 active; activation, % at 18.7 µM; in the data active = activation mostly above about 9.7%, no sharp cut-off
Y pestis TopoI: Y. pestis Topo-I inhibition via cleavage products; Y. pestis Topo-I cleavage product accumulation, plate reader; activity, % at 10 µM; 0.064% of 360,000 active; AID 504884; in the data active = activity above about 50%, passing the limit was not always enough
Vc quorum ag-2: inducers of V. cholerae quorum light production without autoinducers | shares compounds with Vc quorum ag-1 | V. cholerae BH1578 lux reporter, luminescence, 6 h | activation, % at 50 µM | 620 tested, under 10 active | AID 602243; call rule not given here
HeLa 24h tox: cytotoxicity in HeLa cells at 24 hours; 25 tested, under 10 active; AID 624140; shares compounds with Vc quorum ag-1; HeLa viability, CellTiter-Glo ATP luminescence; activity change, negative = cytotoxicity, % at 35 µM;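 active = signal drop with fitted half-maximal concentration at or below twice the highest valid dose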
Starred values were filed as active, the others as inactive.

Screening COCC#Cc1cnc2c(c1)C(=O)N([C@@H](C)CO)C[C@@H](C)[C@@H](CN(C)C(=O)C1CCC1)O2 returned TcdB GH inh -4.3 and Mtb BioA inh -3.8.
Cc1noc(C)c1NC(=O)N(C)C[C@H]1OCCCC[C@H](C)Oc2ccc(NS(=O)(=O)c3ccc(Cl)cc3)cc2C(=O)N([C@@H](C)CO)C[C@H]1C was read as TcdB GH inh -17.3 and Mtb BioA inh 0.6.
`Cc1ccc(S(=O)(=O)N2CCC3(CC2)OCCN3S(=O)(=O)c2cccs2)cc1` gave TcdB GH inh -0.2, Mtb BioA inh 0.5, PfHsp40 yeast 9.1, Vc quorum ag-1 -1.2 and Y pestis TopoI 16.7.
`COC(=O)[C@@H]1C(c2ccccc2)(c2ccccc2)[C@@]1(C)C(=O)OC` gave TcdB GH inh -0.7, VHR inh abs 1.9, PfHsp40 yeast 1.4, Vc quorum ag-1 -0.4 and Y pestis TopoI -2.0.
Screening Cc1ccc2nc(NCCc3ccccc3)c3nncn3c2c1 returned TcdB GH inh -1.0, Mtb BioA inh -2.0, VHR inh abs -10.0, PfHsp40 yeast -1.4, Vc quorum ag-1 111.2*, Y pestis TopoI 6.2 and Vc quorum ag-2 1.3.
`Cc1cc(Oc2ccc(C#N)cc2)nc(N2CCOCC2)n1` gave Mtb BioA inh -0.9, VHR inh abs -15.7, PfHsp40 yeast -1.0, Vc quorum ag-1 25.0*, Y pestis TopoI 5.5 and Vc quorum ag-2 -0.1.
For Nc1cc(=O)[nH]c(SCC(=O)Nc2ccc(S(=O)(=O)N3CCCC3)cc2)n1 the results were TcdB GH inh -0.1, Mtb BioA inh 0.4, PfHsp40 yeast -1.6, Vc quorum ag-1 inactive and Y pestis TopoI 3.1.
For O=C(O)c1cc(-c2ccccc2)nc2nc(N3CCCCC3)sc12 the results were TcdB GH inh -0.3 and VHR inh abs 33.9.
COc1ccc(NS(=O)(=O)c2cccc(C(=O)N3CCCC(C)C3)c2)cc1 (stereo not drawn) was read as TcdB GH inh 2.2, Mtb BioA inh 0.1, PfHsp40 yeast -0.6, Vc quorum ag-1 19.3, Y pestis TopoI -1.1 and Vc quorum ag-2 0.0.
For C[C@H]1CN(c2ccc(N3CCN(C(=O)OC(C)(C)C)C[C@@H]3C)cc2C#N)CCN1Cc1ccccc1 the results were TcdB GH inh 2.7.
Screening CCn1nnnc1NCc1cccn1C returned Mtb BioA inh -0.8, VHR inh abs 31.3, PfHsp40 yeast 0.0, Vc quorum ag-1 -0.3, Y pestis TopoI 2.2 and HeLa 24h tox -1.3.
For COc1ccc(C(=O)NNC(=S)NC(=O)c2ccco2)cc1 the results were VHR inh abs 17.3, PfHsp40 yeast 4.2, Vc quorum ag-1 -1.7 and Y pestis TopoI 4.6.
COc1ccc(CCNC(=O)CCCCC(=O)NCCc2ccc(OC)cc2)cc1 was read as TcdB GH inh 0.2, Mtb BioA inh -0.6, VHR inh abs 7.4, PfHsp40 yeast 2.6, Vc quorum ag-1 -1.2 and Y pestis TopoI -2.6.
COc1ccc(OCC(=O)NC2CCCN(Cc3ccc(Cl)cc3)C2)cc1 (stereo not drawn) was read as TcdB GH inh -4.0, Mtb BioA inh 4.2, VHR inh abs 12.2, PfHsp40 yeast -0.7, Y pestis TopoI 32.4 and Vc quorum ag-2 inactive.
`Cc1cc(C(F)(F)F)c2c(N)c(C(=O)NC3CC3)sc2n1` gave TcdB GH inh 1.0, Mtb BioA inh -3.9, VHR inh abs 10.5, PfHsp40 yeast -1.0, Vc quorum ag-1 12.5, Y pestis TopoI -9.5 and Vc quorum ag-2 1.0.
Screening COc1ccc(C(CNC(=O)c2ccc(-c3cccc(C(F)(F)F)c3)o2)N2CCOCC2)cc1 (stereo not drawn) returned TcdB GH inh 1.4, Mtb BioA inh 0.7, PfHsp40 yeast 0.1, Vc quorum ag-1 14.3, Y pestis TopoI 4.4 and Vc quorum ag-2 0.0.
CCCCNC(=O)COC(=O)c1ccc(N(C)C)cc1 was read as TcdB GH inh -1.3, VHR inh abs 13.1, PfHsp40 yeast -0.8, Vc quorum ag-1 170.1*, Y pestis TopoI 3.8 and Vc quorum ag-2 358.9.
Screening O=C(OC1CCOC1=O)c1cc(-c2cccs2)nc2ccccc12 (stereo not drawn) returned TcdB GH inh 0.8, Mtb BioA inh 0.7, VHR inh abs -10.8, PfHsp40 yeast 2.6, Vc quorum ag-1 0.3 and Y pestis TopoI 0.4.
For O=S(=O)(Cc1ccc(Cl)cc1)N1CCN(Cc2ccccc2)CC1 the results were TcdB GH inh -1.4, VHR inh abs -4.1, PfHsp40 yeast -1.2, Vc quorum ag-1 122.4*, Y pestis TopoI 4.6 and Vc quorum ag-2 0.1.
Screening Cn1c(Cn2cnc(Cl)c2Cl)nc2ccccc21 returned Mtb BioA inh 2.5, VHR inh abs 25.9, PfHsp40 yeast 0.4, Vc quorum ag-1 16.7*, Y pestis TopoI -3.0 and Vc quorum ag-2 0.2.
For O=S(=O)(c1ccccc1)N1CCCCN2[C@H](CO)[C@H](c3ccc(C#CC4CCCC4)cc3)[C@H]2C1 the results were TcdB GH inh 0.6 and Mtb BioA inh 3.2.
`O=C(COc1ccccc1)NC1CCCN(Cc2ccccc2)C1` (stereo not drawn) gave HeLa 24h tox 5.2.
O=C(O)c1[nH]c2ccccc2c1NS(=O)(=O)Cc1ccccc1 was read as Mtb BioA inh 0.5, VHR inh abs -5.6, PfHsp40 yeast 1.0, Vc quorum ag-1 6.6, Y pestis TopoI 16.7 and Vc quorum ag-2 0.5.
For COc1ccc2c(c1)C1=C(CC2)C(c2ccc(C)cc2)NC(=S)N1 (stereo not drawn) the results were TcdB GH inh -0.2, Mtb BioA inh 4.2, VHR inh abs 12.0, PfHsp40 yeast -0.8, Vc quorum ag-1 -0.6 and Y pestis TopoI 11.4.
Screening Oc1ccc(-[n+]2c(-c3ccccc3)cc(-c3ccccc3)cc2-c2ccccc2)cc1 returned TcdB GH inh 0.2, Mtb BioA inh 4.2, PfHsp40 yeast 3.0, Vc quorum ag-1 11.1 and Y pestis TopoI 4.1.
Screening CCCCNC(=O)Nc1cc(C)on1 returned Mtb BioA inh -2.1, VHR inh abs -4.1, PfHsp40 yeast 0.2, Vc quorum ag-1 14.3, Y pestis TopoI 4.3 and Vc quorum ag-2 -0.2.
COc1ccc(-c2cc(C(=O)N3CCN(c4ncccn4)CC3)c3ccccc3n2)c(OC)c1 was read as VHR inh abs 1.7, PfHsp40 yeast inconclusive, Vc quorum ag-1 -0.3 and Y pestis TopoI 25.2.
Screening O=C(NCCc1ccccc1)Nc1nnc([C@H]2C[C@H](O)[C@@H](CO)O2)s1 returned TcdB GH inh 1.1, Mtb BioA inh -0.7, Vc quorum ag-1 -1.6 and Y pestis TopoI -0.5.
